# Measurements reported in article PMC7862700, “An all-to-all approach to the identification of sequence-specific readers for epigenetic DNA modifications on cytosine”.
# Key:
# Experiment in all cases: DAPPL (digital affinity profiling via proximity ligation, sequencing); 10 mM Tris-HCl pH 7.5, 50 mM NaCl, 1 mM DTT, 4% glycerol, room temperature, 30 min; GST-TFs on glutathione beads, 16-mer random dsDNA library, 0.1% formaldehyde crosslink after washing; high values mean tight binding
# FLI1 = target: T1, FLI1 (Homo sapiens, UniProt Q01543 1-452); details: protein: recombinant; tags: N-terminal GST; dsDNA, one strand shown
# T1 sequence: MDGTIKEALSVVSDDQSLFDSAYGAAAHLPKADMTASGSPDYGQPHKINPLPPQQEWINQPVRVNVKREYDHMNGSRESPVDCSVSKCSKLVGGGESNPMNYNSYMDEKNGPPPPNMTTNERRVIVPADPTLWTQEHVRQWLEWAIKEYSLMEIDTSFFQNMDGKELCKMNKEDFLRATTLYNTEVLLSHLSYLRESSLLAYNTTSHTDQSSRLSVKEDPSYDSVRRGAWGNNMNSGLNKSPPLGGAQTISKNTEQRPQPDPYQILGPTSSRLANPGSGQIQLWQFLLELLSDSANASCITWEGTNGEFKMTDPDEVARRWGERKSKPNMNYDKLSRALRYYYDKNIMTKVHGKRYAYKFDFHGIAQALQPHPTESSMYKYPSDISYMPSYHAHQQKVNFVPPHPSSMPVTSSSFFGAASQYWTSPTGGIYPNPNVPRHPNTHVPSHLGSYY
# Method in brief: (§1)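 Beads coated with glutathione captured GST-fused human transcription factors that had been expressed in yeast, and the factors were then given DNA barcodes and pooled with a tag-only sample. The pools were incubated with 200 nmole of a random double-stranded 16-mer DNA library in Tris/NaCl/DTT/glycerol buffer for 30 min at room temperature, washed, crosslinked with 0.1% formaldehyde and proximity-ligated with BsaI/T4 ligase at 37 °C for 1 h. PCR amplification and Illumina NextSeq500 sequencing came last. Binding signal is each hexamer's read frequency for a factor divided by its frequency for the tag-only sample.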
# ELK1 = target: T2, ELK1 (Homo sapiens, UniProt P19419 1-428); details: protein: recombinant; tags: N-terminal GST; dsDNA, one strand shown
# T2 sequence: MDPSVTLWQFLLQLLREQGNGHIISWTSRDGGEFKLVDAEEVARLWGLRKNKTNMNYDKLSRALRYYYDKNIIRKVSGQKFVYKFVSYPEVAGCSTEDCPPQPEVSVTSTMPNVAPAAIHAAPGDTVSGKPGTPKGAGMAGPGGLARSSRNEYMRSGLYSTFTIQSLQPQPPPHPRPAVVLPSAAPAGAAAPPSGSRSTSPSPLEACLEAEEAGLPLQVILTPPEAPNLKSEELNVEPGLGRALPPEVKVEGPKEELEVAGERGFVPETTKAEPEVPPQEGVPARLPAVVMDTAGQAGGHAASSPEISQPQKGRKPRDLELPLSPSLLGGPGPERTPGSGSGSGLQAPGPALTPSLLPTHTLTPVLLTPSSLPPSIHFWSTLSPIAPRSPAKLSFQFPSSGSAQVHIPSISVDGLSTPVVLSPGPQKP
# Method in brief: as §1
# GABPA = target: T3, GABPA (Homo sapiens, UniProt Q06546 1-454); details: protein: recombinant; tags: N-terminal GST; dsDNA, one strand shown
# T3 sequence: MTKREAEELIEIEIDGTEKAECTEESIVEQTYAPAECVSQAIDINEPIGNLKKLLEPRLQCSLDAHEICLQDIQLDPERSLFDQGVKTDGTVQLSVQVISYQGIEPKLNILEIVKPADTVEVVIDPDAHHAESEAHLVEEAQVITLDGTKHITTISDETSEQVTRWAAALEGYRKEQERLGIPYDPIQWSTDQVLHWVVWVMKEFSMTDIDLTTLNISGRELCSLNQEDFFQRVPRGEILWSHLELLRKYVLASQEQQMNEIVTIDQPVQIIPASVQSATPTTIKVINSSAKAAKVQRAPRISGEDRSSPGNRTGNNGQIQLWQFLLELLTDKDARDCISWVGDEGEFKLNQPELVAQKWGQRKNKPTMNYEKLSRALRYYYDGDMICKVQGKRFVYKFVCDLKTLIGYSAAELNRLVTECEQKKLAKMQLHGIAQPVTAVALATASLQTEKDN
# Method in brief: as §1
# ERG = target: T4, ERG (Homo sapiens, UniProt P11308 1-479); details: protein: recombinant; tags: N-terminal GST; dsDNA, one strand shown
# T4 sequence: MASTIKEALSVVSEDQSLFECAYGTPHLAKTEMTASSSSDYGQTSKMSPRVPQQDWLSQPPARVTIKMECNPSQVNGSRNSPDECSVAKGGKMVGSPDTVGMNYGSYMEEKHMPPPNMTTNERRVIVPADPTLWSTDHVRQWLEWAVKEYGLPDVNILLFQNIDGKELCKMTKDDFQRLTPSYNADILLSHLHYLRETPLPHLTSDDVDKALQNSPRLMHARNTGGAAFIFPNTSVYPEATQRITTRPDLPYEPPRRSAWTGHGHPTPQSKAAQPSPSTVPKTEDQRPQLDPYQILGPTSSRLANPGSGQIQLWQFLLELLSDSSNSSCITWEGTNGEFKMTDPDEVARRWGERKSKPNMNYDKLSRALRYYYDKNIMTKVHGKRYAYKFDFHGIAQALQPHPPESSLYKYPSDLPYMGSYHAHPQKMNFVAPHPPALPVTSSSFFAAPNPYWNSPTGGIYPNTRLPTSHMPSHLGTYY
# Method in brief: as §1
# ELF1 = ELF1 (Homo sapiens, UniProt P32519 1-619); details: protein: recombinant; tags: N-terminal GST; dsDNA, one strand shown
# Chain of ELF1 (P32519 whole entry): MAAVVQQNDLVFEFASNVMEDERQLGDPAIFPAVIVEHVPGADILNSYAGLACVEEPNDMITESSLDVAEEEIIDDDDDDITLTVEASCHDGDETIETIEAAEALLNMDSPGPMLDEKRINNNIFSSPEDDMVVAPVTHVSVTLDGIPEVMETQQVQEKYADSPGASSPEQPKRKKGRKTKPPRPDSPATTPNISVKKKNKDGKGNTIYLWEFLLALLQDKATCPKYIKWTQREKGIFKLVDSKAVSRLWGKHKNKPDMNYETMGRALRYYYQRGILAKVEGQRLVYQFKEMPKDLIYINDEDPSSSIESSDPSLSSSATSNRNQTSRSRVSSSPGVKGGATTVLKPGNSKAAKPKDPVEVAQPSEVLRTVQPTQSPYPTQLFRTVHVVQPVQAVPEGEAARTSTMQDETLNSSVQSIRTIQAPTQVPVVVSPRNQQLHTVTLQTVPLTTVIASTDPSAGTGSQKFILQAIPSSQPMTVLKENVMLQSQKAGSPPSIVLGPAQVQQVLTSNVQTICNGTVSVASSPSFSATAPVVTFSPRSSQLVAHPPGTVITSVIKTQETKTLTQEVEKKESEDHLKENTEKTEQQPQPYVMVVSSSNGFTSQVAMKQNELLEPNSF
# Method in brief: as §1
# EHF = target: T5, EHF (Homo sapiens, UniProt Q9NZC4 1-300); details: protein: recombinant; tags: N-terminal GST; dsDNA, one strand shown
# T5 sequence: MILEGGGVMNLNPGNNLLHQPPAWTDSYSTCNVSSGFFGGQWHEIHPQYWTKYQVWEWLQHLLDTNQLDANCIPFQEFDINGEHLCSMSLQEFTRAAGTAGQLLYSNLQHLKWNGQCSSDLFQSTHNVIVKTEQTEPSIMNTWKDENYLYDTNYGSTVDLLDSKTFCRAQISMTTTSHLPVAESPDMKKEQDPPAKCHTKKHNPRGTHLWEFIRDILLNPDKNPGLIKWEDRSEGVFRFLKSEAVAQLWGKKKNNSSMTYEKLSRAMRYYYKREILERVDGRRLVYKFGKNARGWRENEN
# Method in brief: as §1
# SPI1 = SPI1 (Homo sapiens, UniProt P17947 1-270); details: protein: recombinant; tags: N-terminal GST; dsDNA, one strand shown
# Method in brief: as §1
# SPIB = SPIB (Homo sapiens, UniProt Q01892 1-262); details: protein: recombinant; tags: N-terminal GST; dsDNA, one strand shown
# Chain of SPIB (Q01892 whole entry): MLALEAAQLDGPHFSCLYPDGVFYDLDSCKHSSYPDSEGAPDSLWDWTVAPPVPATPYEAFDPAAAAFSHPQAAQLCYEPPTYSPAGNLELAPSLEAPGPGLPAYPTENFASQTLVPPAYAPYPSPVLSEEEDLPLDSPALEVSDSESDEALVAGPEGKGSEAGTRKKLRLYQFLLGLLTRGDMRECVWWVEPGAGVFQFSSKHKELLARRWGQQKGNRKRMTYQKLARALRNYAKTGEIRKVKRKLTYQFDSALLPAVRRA
# Method in brief: as §1
# ELK3 = target: T6, ELK3 (Homo sapiens, UniProt P41970 1-407); details: protein: recombinant; tags: N-terminal GST; dsDNA, one strand shown
# T6 sequence: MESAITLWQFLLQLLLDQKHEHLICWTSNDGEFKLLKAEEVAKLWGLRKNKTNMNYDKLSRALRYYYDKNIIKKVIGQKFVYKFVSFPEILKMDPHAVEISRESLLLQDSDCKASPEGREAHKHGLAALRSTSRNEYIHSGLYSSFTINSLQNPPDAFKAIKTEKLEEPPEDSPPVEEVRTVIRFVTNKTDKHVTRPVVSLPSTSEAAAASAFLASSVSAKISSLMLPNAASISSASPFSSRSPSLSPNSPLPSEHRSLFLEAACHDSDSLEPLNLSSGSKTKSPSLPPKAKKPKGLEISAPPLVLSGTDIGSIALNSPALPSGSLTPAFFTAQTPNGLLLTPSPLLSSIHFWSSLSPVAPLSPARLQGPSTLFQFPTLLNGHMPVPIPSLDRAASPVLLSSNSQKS
# Method in brief: as §1
# FEV = target: T7, FEV (Homo sapiens, UniProt Q99581 1-238); details: protein: recombinant; tags: N-terminal GST; dsDNA, one strand shown
# T7 sequence: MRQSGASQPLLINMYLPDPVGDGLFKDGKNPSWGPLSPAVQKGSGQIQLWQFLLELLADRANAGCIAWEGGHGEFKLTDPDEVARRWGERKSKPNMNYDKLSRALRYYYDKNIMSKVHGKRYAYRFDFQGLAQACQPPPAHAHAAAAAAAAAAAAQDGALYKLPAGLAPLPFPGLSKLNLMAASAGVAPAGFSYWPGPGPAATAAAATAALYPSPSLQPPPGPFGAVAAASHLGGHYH
# Method in brief: as §1
# ETV5 = ETV5 (Homo sapiens, UniProt P41161 1-510); details: protein: recombinant; tags: N-terminal GST; dsDNA, one strand shown
# Chain of ETV5 (P41161 whole entry): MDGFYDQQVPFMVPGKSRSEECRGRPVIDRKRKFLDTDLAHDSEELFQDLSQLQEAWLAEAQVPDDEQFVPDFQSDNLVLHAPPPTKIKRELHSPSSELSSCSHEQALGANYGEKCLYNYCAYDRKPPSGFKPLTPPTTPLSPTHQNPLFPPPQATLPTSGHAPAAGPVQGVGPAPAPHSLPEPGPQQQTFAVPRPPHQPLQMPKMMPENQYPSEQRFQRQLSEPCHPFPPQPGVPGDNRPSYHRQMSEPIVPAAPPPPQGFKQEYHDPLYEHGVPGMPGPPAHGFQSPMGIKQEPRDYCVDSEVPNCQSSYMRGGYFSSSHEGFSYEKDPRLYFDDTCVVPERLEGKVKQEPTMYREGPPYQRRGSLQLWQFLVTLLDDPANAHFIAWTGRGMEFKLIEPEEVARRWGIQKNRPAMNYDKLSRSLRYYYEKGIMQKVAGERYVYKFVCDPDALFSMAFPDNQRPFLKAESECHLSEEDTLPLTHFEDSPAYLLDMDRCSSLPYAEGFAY
# Method in brief: as §1
# HSF1 = HSF1 (Homo sapiens, UniProt Q00613 1-529); details: protein: recombinant; tags: N-terminal GST; chain copies: 3; dsDNA, one strand shown
# Chain of HSF1 (Q00613 whole entry): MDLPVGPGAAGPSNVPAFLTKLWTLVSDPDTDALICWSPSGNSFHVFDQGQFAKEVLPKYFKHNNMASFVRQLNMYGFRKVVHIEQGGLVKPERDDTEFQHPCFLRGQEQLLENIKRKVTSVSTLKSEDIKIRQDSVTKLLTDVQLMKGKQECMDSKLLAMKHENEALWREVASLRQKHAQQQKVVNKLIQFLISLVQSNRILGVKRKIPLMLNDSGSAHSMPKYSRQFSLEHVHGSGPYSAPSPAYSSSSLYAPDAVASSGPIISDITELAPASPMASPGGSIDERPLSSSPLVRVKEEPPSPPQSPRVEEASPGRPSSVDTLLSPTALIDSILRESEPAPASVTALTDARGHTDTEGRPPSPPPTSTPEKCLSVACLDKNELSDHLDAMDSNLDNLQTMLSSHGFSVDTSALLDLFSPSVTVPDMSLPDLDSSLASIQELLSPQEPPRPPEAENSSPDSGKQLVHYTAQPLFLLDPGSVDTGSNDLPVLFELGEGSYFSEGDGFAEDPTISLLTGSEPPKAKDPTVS
# Method in brief: as §1
# ELF4 = ELF4 (Homo sapiens, UniProt Q99607 1-663); details: protein: recombinant; tags: N-terminal GST; dsDNA, one strand shown
# Chain of ELF4 (Q99607 whole entry): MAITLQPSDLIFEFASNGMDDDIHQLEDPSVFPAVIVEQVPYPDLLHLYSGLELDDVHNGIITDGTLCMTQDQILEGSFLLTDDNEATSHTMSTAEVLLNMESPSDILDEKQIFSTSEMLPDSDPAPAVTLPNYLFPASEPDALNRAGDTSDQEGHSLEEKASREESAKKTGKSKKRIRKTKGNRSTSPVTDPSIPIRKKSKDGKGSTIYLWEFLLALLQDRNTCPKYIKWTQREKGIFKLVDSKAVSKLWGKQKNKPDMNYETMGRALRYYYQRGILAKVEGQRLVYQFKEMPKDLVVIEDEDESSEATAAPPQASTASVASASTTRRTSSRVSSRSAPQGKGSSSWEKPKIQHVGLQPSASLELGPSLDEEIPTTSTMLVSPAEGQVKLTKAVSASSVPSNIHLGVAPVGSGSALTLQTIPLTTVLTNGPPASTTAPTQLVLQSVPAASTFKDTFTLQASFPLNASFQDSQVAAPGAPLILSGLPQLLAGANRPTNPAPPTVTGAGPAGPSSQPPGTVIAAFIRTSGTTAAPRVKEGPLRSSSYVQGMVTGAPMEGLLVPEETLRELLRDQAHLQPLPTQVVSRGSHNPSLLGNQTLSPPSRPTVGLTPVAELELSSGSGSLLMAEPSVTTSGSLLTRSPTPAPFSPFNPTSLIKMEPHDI
# Method in brief: as §1
# ELK4 = target: T8, ELK4 (Homo sapiens, UniProt P28324-2 1-405); details: protein: recombinant; tags: N-terminal GST; dsDNA, one strand shown
# T8 sequence: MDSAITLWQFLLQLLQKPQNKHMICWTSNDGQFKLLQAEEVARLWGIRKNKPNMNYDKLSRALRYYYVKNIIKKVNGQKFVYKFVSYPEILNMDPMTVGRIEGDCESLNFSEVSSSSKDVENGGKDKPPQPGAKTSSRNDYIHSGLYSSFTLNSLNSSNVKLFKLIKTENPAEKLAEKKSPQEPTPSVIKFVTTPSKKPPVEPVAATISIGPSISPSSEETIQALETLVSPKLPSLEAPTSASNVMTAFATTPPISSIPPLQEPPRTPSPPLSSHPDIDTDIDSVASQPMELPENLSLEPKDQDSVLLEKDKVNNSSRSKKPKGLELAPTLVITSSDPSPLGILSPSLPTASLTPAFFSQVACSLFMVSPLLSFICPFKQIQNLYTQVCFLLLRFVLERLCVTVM
# Method in brief: as §1
# ETV2 = target: T9, ETV2 (Homo sapiens, UniProt O00321 1-342); details: protein: recombinant; tags: N-terminal GST; dsDNA, one strand shown
# T9 sequence: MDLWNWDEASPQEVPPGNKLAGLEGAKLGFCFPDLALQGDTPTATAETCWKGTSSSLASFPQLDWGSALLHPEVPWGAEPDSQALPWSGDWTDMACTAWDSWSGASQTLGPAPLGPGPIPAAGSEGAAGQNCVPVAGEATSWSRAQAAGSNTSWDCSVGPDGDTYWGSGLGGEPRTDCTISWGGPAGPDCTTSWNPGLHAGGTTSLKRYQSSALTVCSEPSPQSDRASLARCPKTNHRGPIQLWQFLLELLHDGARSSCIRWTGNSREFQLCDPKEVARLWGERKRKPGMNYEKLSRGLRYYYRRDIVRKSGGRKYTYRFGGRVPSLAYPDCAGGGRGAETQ
# Method in brief: as §1
# ELF3 = target: T10, ELF3 (Homo sapiens, UniProt P78545 1-371); details: protein: recombinant; tags: N-terminal GST; dsDNA, one strand shown
# T10 sequence: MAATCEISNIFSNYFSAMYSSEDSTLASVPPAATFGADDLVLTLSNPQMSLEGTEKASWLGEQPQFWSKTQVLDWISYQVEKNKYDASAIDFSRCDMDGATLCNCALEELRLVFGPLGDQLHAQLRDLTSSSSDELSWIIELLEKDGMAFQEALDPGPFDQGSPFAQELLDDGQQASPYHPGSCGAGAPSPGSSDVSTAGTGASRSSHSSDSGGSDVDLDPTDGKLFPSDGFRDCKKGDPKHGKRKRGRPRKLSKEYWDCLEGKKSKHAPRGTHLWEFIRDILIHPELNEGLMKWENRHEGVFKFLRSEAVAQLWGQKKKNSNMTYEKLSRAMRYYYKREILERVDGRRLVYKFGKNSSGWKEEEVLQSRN
# Method in brief: as §1
# CRX = CRX (Homo sapiens, UniProt O43186 1-299); details: protein: recombinant; tags: N-terminal GST; dsDNA, one strand shown
# Chain of CRX (O43186 whole entry): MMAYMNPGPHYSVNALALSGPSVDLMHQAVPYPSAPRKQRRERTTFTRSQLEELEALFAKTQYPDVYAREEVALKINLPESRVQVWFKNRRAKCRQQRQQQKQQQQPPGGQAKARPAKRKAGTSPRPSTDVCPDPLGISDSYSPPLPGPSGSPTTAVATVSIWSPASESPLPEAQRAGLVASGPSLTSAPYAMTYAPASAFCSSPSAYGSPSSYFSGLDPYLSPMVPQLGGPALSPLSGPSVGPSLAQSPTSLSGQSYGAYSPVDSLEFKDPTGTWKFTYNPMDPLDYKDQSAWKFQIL
# Method in brief: as §1
# ETV1 = ETV1 (Homo sapiens, UniProt P50549 1-477); details: protein: recombinant; tags: N-terminal GST; dsDNA, one strand shown
# Chain of ETV1 (P50549 whole entry): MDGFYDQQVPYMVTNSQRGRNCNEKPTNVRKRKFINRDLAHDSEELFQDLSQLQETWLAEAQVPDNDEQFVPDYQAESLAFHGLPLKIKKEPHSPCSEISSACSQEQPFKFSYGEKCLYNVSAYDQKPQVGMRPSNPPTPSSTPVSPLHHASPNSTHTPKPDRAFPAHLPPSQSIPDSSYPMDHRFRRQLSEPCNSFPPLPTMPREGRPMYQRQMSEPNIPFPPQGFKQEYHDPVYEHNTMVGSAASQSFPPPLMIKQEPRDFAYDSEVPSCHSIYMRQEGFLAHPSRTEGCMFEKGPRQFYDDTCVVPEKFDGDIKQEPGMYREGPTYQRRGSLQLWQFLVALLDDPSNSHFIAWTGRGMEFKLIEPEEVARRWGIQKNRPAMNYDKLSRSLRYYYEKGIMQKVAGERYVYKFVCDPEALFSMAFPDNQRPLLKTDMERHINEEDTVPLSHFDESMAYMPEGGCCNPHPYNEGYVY
# Method in brief: as §1
sequence,measurement,setting,value
ACAAAA,binding signal,FLI1,"1.14 fold enrichment (6-mer frequency, TF over GST control)"
same,binding signal,ELK1,"1.11 fold enrichment (6-mer frequency, TF over GST control)"
same,binding signal,GABPA,"1.15 fold enrichment (6-mer frequency, TF over GST control)"
same,binding signal,ERG,"1.18 fold enrichment (6-mer frequency, TF over GST control)"
same,binding signal,ELF1,"1.16 fold enrichment (6-mer frequency, TF over GST control)"
same,binding signal,EHF,"1.21 fold enrichment (6-mer frequency, TF over GST control)"
same,binding signal,SPI1,"1.22 fold enrichment (6-mer frequency, TF over GST control)"
same,binding signal,SPIB,"1.14 fold enrichment (6-mer frequency, TF over GST control)"
same,binding signal,ELK3,"1.16 fold enrichment (6-mer frequency, TF over GST control)"
same,binding signal,FEV,"1.19 fold enrichment (6-mer frequency, TF over GST control)"
same,binding signal,ETV5,"1.17 fold enrichment (6-mer frequency, TF over GST control)"
same,binding signal,HSF1,"1.09 fold enrichment (6-mer frequency, TF over GST control)"
same,binding signal,ELF4,"1.16 fold enrichment (6-mer frequency, TF over GST control)"
same,binding signal,ELK4,"1.15 fold enrichment (6-mer frequency, TF over GST control)"
same,binding signal,ETV2,"1.11 fold enrichment (6-mer frequency, TF over GST control)"
same,binding signal,ELF3,"1.04 fold enrichment (6-mer frequency, TF over GST control)"
same,binding signal,CRX,"1.05 fold enrichment (6-mer frequency, TF over GST control)"
same,binding signal,ETV1,"1.13 fold enrichment (6-mer frequency, TF over GST control)"
